Assay in all cases: NCI-60 one-dose screen, 48 h (100 = growth as untreated, 0 = no growth, -100 = all killed)
The subject of one test is HCT-15 colon. Conditions: 10 µM unless noted.
A further test concerns HT29 colon. To be noted: 10 µM unless noted.
Another test has as its system SNB-75 CNS. To be noted: 10 µM unless noted.
For another test, the system named is SNB-19 CNS. Conditions: 10 µM unless noted.
The test system of another test is U251 CNS. Conditions: 10 µM unless noted.
The test system of a further test is PC-3 prostate. Conditions: 10 µM unless noted.
The test system of another test is SK-MEL-5 melanoma. To be noted: 10 µM unless noted.
For a further test, the system named is UACC-62 melanoma. To be noted: 10 µM unless noted.
A further test deals with LOX IMVI melanoma. To be noted: 10 µM unless noted.
Another test concerns SK-MEL-28 melanoma. Conditions: 10 µM unless noted.
Another test has as its system SK-MEL-2 melanoma. To be noted: 10 µM unless noted.
A further test concerns EKVX NSCLC. To be noted: 10 µM unless noted.
The test system of another test is SN12C renal. Conditions: 10 µM unless noted.
For the next test, the system named is UO-31 renal. To be noted: 10 µM unless noted.
For another test, the system named is TK-10 renal. To be noted: 10 µM unless noted.
The test system of a further test is ACHN renal. To be noted: 10 µM unless noted.
A further test relates to CAKI-1 renal. To be noted: 10 µM.
In another test the test system is A498 renal. To be noted: 10 µM unless noted.
The next test has as its system CCRF-CEM leukemia. To be noted: 10 µM unless noted.
In the next test the test system is MOLT-4 leukemia. Conditions: 10 µM unless noted.

This is part of a sample that, as a whole, favours compounds with a hit. Of some 83,000 tested, about 20% had one in any assay.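 Growth was measured after 48 h exposure to one concentration of compound in 96-well plates. Values under 10 count as active.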 Unmarked numbers belong to inactive results. Activity calls are given as the source filed them.

`Cn1ccnc1C(=O)/C=C/c1ccc(C(=O)Nc2ccc(NC(=O)CCNC(=O)c3csc(Br)n3)cc2)cc1`: the growth with HCT-15 colon was 28.6%; with HT29 colon, 13.2%; in the test with SNB-75 CNS, 71.2%; in the test on SNB-19 CNS, 60.6%; in the test on U251 CNS, 23.9%; in the test with PC-3 prostate, 48%. For the same compound, the growth in the test on SK-MEL-5 melanoma was 98.8%; with UACC-62 melanoma, 68.3%; in the test on LOX IMVI melanoma it was 11.5%; in the test with SK-MEL-28 melanoma it was 89.3%; in the test on SK-MEL-2 melanoma it was 109%; in the test with EKVX NSCLC, 69.9%. Besides, the growth with SN12C renal is 40.2%; in the test on UO-31 renal it was 46.6%; in the test on TK-10 renal, 89.7%; in the test with ACHN renal, 61.8%; in the test on CAKI-1 renal, 29.3%; in the test with A498 renal, 100%. The growth was 12.9% in the test on CCRF-CEM leukemia and 70.3% with MOLT-4 leukemia.

Consider `COc1ccc(N)cc1C(=O)Nc1cccc(-c2cc(=O)c3c(OC)c(OC)c(OC)cc3o2)c1`, for which the growth in the test with HCT-15 colon is 44.7%; in the test on HT29 colon, 56.5%; in the test on SNB-75 CNS it was 93.1%; in the test on SNB-19 CNS, 76.6%; in the test with U251 CNS, 49.9%; in the test on PC-3 prostate, 74.1%. In addition, the growth with SK-MEL-5 melanoma was 41%; with UACC-62 melanoma, 61.2%; in the test on LOX IMVI melanoma, 44.3%; in the test with SK-MEL-28 melanoma it was 86.6%; with SK-MEL-2 melanoma, 89.1%; in the test on EKVX NSCLC it was 84.8%. For the same compound, the growth in the test with SN12C renal was 49.7%; in the test with UO-31 renal, 29.4%; in the test on TK-10 renal, 81.5%; with ACHN renal, 52.3%; with CAKI-1 renal it was 43.1%; in the test with A498 renal it was 63.1%. For the same compound, the figures for the growth in the test on CCRF-CEM leukemia and in the test with MOLT-4 leukemia were 34% and 48.2%, respectively.

In the case of `CC(=O)Nc1ccc(C)c(Nc2cc(-c3ccc(-n4cccn4)cc3)[nH]n2)c1`, the growth with HCT-15 colon was 41.3%; in the test with HT29 colon, 27.8%; in the test on SNB-75 CNS it was 64.2%; in the test on SNB-19 CNS it was 45.7%; in the test with U251 CNS, 42.5%; with PC-3 prostate it was 65.3%. The growth in the test on SK-MEL-5 melanoma is 53.6%; with UACC-62 melanoma, 46.7%; in the test with LOX IMVI melanoma, 60%; with SK-MEL-28 melanoma, 61%; in the test on SK-MEL-2 melanoma, 3.79% (active); in the test on EKVX NSCLC, 74.7%. In addition, the growth in the test on SN12C renal was 60.9%; in the test on UO-31 renal, 60.6%; in the test with TK-10 renal, 89.6%; in the test on ACHN renal, 65.8%; with CAKI-1 renal it was 47.2%; in the test with A498 renal it was 27.3%. Also, the growth in the test on CCRF-CEM leukemia is 26.1%; in the test on MOLT-4 leukemia it was 47.8%.

For the compound `Cc1cc(C(=O)Nc2ccc(SC#N)cc2)c(C)o1`, the growth is 82.1% in the test with HCT-15 colon; 106% in the test with HT29 colon; 104% in the test on SNB-75 CNS; 90.7% in the test on SNB-19 CNS; 76% in the test on U251 CNS; 73.9% in the test on PC-3 prostate. The growth in the test with SK-MEL-5 melanoma is 99.6%; with UACC-62 melanoma, 93.1%; in the test with LOX IMVI melanoma it was -41.2% (active); in the test on SK-MEL-28 melanoma it was 104%; in the test with SK-MEL-2 melanoma, 110%; in the test with EKVX NSCLC it was 90.4%. Further, the growth in the test with SN12C renal is 70.6%; with UO-31 renal, 49.3%; with TK-10 renal, 101%; in the test on ACHN renal, 100%; in the test on CAKI-1 renal, 81.7%; with A498 renal, 94.4%. Besides, the growth in the test with CCRF-CEM leukemia was 28.8%; in the test with MOLT-4 leukemia, 29.7%.

Take `COc1cc(NC2=C(Cl)C(=O)c3nc(C)ccc3C2=O)cc(OC)c1`: the growth in the test on HCT-15 colon was -66.2% (active); in the test with HT29 colon, 24.9%; with SNB-75 CNS, -4.09% (active); in the test on SNB-19 CNS, 30.4%; in the test on U251 CNS it was 36.8%; in the test on PC-3 prostate, 28%. Besides, the growth in the test on SK-MEL-5 melanoma was -74.9% (active); with UACC-62 melanoma, -43.6% (active); in the test on LOX IMVI melanoma, -82.6% (active); in the test on SK-MEL-28 melanoma it was -73.1% (active); in the test on SK-MEL-2 melanoma it was 5.03% (active); with EKVX NSCLC, 74.7%. The growth in the test on SN12C renal is -63.3% (active); in the test with UO-31 renal, -94.6% (active); in the test with TK-10 renal, -50.1% (active); in the test with ACHN renal, -99.6% (active); with CAKI-1 renal it was -96.5% (active); in the test on A498 renal it was 71.1%. Moreover, the growth with CCRF-CEM leukemia is 2.72% (active); in the test with MOLT-4 leukemia, 8.29% (active).

Regarding `O=C(NNc1nc2cc(F)cc(F)c2n2cccc12)c1ccncn1`, the growth with HCT-15 colon was 25.3%; in the test on HT29 colon it was 23.8%; in the test with SNB-75 CNS, 19.3%; in the test on SNB-19 CNS it was 21.9%; in the test with U251 CNS, 9.14% (active); with PC-3 prostate, 33.6%. Moreover, the growth in the test on SK-MEL-5 melanoma is -4.3% (active); in the test on UACC-62 melanoma, 3.64% (active); in the test with LOX IMVI melanoma it was 6.37% (active); with SK-MEL-28 melanoma, 22.9%; with SK-MEL-2 melanoma, 22%; in the test with EKVX NSCLC, 7.66% (active). Besides, the growth in the test on SN12C renal is 19.6%; in the test with UO-31 renal, 17.3%; in the test on TK-10 renal it was 10%; with ACHN renal it was 11.6%; in the test on CAKI-1 renal, 16.5%; with A498 renal, 22.2%. Moreover, the growth with CCRF-CEM leukemia was 5.12% (active); in the test with MOLT-4 leukemia, 4.2% (active).

As for `Fc1ccc(-c2cc3nc(C(Cl)Cl)nc(-c4cccs4)n3n2)cc1`, the growth in the test on HCT-15 colon was 15.9%; with HT29 colon it was 4.52% (active); in the test with SNB-75 CNS, 69.8%; with SNB-19 CNS, 9.61% (active); with U251 CNS, -3.12% (active); in the test with PC-3 prostate it was 1.42% (active). The growth in the test on SK-MEL-5 melanoma is 92%; with UACC-62 melanoma, 45.8%; with LOX IMVI melanoma, 94.8%; in the test with SK-MEL-28 melanoma, 23.6%; with SK-MEL-2 melanoma, 87.7%; in the test on EKVX NSCLC it was 6.21% (active). Moreover, the growth was 64.5% in the test with SN12C renal; 40.6% in the test with UO-31 renal; 7.64% (active) in the test on TK-10 renal; -19.9% (active) in the test with ACHN renal; -20.4% (active) with CAKI-1 renal; -20.7% (active) in the test on A498 renal. The figures for the growth with CCRF-CEM leukemia and with MOLT-4 leukemia were 86% and 65.4%, respectively.

The record behind these values is PubChem BioAssay (NCI).
